Assay results as given in paper PMC7862700, “An all-to-all approach to the identification of sequence-specific readers for epigenetic DNA modifications on cytosine”.

Experiments:
Assay in all cases: DAPPL (digital affinity profiling via proximity ligation, sequencing); 10 mM Tris-HCl pH 7.5, 50 mM NaCl, 1 mM DTT, 4% glycerol, room temperature, 30 min; GST-TFs on glutathione beads, 16-mer random dsDNA library, 0.1% formaldehyde crosslink after washing; high values mean tight binding
FEV = molecular target: T1, FEV (Homo sapiens, UniProt Q99581 1-238); conditions: protein: recombinant; tags: N-terminal GST; dsDNA, one strand shown
T1 sequence: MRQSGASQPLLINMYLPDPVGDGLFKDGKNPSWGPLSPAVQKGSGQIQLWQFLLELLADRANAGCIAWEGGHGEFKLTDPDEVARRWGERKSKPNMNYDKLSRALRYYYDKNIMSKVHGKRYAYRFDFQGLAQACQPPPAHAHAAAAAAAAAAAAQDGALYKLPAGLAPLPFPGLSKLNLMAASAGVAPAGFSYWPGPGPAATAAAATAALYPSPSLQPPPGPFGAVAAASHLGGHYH
Summary of the method: (§1)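 Human transcription factors were made in yeast as GST fusions, captured on glutathione beads and barcoded with DNA. With a tag-only sample included, the pool was incubated with 200 nmole of a random double-stranded 16-mer DNA library in Tris/NaCl/DTT/glycerol buffer at room temperature for 30 min, then crosslinked with 0.1% formaldehyde after washing, ligated by proximity, amplified and sequenced. For binding signal, each hexamer's read frequency for a factor is divided by its frequency for the tag-only sample.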

ETV5 = ETV5 (Homo sapiens, UniProt P41161 1-510); conditions: protein: recombinant; tags: N-terminal GST; dsDNA, one strand shown
Summary of the method: as §1

HSF1 = HSF1 (Homo sapiens, UniProt Q00613 1-529); conditions: protein: recombinant; tags: N-terminal GST; chain copies: 3; dsDNA, one strand shown
Summary of the method: as §1

SPIC = molecular target: T2, SPIC (Homo sapiens, UniProt Q8N5J4 1-248); conditions: protein: recombinant; tags: N-terminal GST; dsDNA, one strand shown
T2 sequence: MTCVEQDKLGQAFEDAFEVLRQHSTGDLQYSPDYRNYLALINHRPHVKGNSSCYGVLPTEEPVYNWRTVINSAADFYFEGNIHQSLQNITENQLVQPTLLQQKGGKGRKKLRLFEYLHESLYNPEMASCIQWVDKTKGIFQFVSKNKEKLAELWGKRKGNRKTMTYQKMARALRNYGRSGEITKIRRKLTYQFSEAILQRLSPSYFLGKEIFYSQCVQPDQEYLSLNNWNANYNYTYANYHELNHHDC
Summary of the method: as §1

ELF4 = ELF4 (Homo sapiens, UniProt Q99607 1-663); conditions: protein: recombinant; tags: N-terminal GST; dsDNA, one strand shown
Summary of the method: as §1

ELK4 = molecular target: T3, ELK4 (Homo sapiens, UniProt P28324-2 1-405); conditions: protein: recombinant; tags: N-terminal GST; dsDNA, one strand shown
T3 sequence: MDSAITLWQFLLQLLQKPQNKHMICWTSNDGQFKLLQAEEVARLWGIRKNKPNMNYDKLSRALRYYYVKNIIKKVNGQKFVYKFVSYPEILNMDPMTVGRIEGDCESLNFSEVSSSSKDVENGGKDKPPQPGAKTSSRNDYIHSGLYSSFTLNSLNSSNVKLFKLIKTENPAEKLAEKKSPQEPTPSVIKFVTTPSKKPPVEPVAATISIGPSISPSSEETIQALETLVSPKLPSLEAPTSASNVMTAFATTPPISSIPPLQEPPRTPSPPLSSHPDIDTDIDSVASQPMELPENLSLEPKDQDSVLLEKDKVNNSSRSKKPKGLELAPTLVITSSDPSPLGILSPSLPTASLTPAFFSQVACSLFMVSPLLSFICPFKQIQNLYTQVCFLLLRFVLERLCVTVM
Summary of the method: as §1

ETV2 = molecular target: T4, ETV2 (Homo sapiens, UniProt O00321 1-342); conditions: protein: recombinant; tags: N-terminal GST; dsDNA, one strand shown
T4 sequence: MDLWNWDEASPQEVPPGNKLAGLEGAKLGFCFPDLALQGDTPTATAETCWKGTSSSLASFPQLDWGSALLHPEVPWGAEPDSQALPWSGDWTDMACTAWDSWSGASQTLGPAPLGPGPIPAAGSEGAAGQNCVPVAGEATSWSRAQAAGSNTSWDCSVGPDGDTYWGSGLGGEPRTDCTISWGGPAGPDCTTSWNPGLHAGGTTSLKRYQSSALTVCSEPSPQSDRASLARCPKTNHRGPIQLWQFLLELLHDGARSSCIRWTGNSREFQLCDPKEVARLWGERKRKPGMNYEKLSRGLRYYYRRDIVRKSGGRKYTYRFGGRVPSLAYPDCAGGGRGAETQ
Summary of the method: as §1

ELF3 = molecular target: T5, ELF3 (Homo sapiens, UniProt P78545 1-371); conditions: protein: recombinant; tags: N-terminal GST; dsDNA, one strand shown
T5 sequence: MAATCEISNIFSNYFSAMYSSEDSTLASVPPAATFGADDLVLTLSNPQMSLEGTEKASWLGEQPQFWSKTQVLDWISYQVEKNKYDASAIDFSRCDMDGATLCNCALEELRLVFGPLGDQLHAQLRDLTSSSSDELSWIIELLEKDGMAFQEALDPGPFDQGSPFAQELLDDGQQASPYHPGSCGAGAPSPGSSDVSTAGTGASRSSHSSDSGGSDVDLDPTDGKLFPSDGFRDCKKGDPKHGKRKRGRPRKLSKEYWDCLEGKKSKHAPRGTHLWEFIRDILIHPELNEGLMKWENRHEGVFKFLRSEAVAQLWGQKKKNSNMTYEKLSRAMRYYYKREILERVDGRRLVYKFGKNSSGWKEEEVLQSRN
Summary of the method: as §1

CRX = CRX (Homo sapiens, UniProt O43186 1-299); conditions: protein: recombinant; tags: N-terminal GST; dsDNA, one strand shown
Summary of the method: as §1

ETV1 = ETV1 (Homo sapiens, UniProt P50549 1-477); conditions: protein: recombinant; tags: N-terminal GST; dsDNA, one strand shown
Summary of the method: as §1

ERF = molecular target: T6, ERF (Homo sapiens, UniProt P50548 1-548); conditions: protein: recombinant; tags: N-terminal GST; dsDNA, one strand shown
T6 sequence: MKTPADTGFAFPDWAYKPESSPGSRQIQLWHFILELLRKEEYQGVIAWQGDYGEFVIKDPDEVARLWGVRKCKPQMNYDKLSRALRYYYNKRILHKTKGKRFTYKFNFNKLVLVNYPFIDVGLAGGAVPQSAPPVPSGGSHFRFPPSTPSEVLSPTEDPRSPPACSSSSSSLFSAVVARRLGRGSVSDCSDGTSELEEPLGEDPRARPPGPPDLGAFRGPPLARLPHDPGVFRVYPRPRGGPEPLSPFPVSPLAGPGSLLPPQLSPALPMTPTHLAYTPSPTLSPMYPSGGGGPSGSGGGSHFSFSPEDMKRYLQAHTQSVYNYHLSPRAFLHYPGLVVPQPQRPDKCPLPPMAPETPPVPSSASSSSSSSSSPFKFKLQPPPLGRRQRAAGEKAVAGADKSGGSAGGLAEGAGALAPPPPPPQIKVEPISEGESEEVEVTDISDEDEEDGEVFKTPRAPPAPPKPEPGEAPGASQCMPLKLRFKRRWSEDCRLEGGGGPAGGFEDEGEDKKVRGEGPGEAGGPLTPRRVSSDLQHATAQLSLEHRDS
Summary of the method: as §1

ETV3L = molecular target: T7, ETV3L (Homo sapiens, UniProt Q6ZN32 1-361); conditions: protein: recombinant; tags: N-terminal GST; dsDNA, one strand shown
T7 sequence: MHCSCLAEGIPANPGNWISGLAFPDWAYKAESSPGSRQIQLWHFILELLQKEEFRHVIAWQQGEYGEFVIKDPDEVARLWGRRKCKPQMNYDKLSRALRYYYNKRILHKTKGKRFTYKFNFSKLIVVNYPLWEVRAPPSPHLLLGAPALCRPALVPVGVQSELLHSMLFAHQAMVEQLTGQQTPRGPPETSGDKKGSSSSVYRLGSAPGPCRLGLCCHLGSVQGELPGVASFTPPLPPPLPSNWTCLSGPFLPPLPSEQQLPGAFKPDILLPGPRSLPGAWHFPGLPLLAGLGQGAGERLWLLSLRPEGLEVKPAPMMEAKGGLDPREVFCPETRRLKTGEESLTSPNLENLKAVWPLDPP
Summary of the method: as §1

ETS2 = molecular target: T8, ETS2 (Homo sapiens, UniProt P15036 1-469); conditions: protein: recombinant; tags: N-terminal GST; dsDNA, one strand shown
T8 sequence: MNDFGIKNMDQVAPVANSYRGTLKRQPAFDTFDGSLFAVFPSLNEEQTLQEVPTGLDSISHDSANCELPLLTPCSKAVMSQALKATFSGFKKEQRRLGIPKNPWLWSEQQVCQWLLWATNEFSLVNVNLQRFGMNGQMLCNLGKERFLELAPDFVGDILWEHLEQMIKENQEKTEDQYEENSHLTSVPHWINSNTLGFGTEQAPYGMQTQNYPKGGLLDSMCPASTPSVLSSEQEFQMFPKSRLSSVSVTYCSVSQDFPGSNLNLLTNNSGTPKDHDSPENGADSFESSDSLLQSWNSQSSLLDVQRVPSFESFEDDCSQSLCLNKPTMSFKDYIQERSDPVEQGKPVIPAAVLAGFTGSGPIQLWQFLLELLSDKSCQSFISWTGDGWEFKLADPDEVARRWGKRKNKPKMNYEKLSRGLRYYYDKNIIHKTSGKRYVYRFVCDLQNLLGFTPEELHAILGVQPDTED
Summary of the method: as §1

SPDEF = molecular target: T9, SPDEF (Homo sapiens, UniProt O95238 1-335); conditions: protein: recombinant; tags: N-terminal GST; dsDNA, one strand shown
T9 sequence: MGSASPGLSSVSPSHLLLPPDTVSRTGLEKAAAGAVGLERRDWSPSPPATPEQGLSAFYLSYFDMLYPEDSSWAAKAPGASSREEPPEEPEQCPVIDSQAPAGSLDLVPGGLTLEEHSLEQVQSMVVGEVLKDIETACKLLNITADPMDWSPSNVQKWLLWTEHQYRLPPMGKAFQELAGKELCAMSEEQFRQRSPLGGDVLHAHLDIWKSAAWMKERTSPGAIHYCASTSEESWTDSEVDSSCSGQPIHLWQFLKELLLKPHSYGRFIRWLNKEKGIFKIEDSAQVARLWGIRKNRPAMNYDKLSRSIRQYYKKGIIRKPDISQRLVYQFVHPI
Summary of the method: as §1

ETV7 = molecular target: T10, ETV7 (Homo sapiens, UniProt Q9Y603 1-341); conditions: protein: recombinant; tags: N-terminal GST; dsDNA, one strand shown
T10 sequence: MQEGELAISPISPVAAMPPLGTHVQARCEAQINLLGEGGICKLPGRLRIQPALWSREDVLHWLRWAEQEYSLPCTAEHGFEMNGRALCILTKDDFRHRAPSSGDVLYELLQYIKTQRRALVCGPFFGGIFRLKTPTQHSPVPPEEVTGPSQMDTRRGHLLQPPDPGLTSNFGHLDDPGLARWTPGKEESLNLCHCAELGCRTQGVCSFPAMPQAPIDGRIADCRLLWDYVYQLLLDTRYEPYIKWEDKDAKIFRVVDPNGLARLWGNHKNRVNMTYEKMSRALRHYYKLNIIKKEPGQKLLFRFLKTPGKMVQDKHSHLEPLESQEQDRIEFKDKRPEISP
Summary of the method: as §1

ELF5 = molecular target: T11, ELF5 (Homo sapiens, UniProt Q9UKW6-2 1-255); conditions: protein: recombinant; tags: N-terminal GST; dsDNA, one strand shown
T11 sequence: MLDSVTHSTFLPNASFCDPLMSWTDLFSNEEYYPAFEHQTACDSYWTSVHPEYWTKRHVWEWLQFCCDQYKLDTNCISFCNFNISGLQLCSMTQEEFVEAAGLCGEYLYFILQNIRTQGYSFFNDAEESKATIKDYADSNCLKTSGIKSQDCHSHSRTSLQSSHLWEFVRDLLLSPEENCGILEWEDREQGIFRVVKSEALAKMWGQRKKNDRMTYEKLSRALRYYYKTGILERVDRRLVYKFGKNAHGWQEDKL
Summary of the method: as §1

ETV3 = molecular target: T12, ETV3 (Homo sapiens, UniProt P41162-2 1-143); conditions: protein: recombinant; tags: N-terminal GST; dsDNA, one strand shown
T12 sequence: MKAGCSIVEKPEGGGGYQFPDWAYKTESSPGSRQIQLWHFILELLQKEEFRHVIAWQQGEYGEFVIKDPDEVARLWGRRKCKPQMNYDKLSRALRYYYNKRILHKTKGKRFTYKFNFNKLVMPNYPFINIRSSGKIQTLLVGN
Summary of the method: as §1

ETV6 = ETV6 (Homo sapiens, UniProt P41212 1-452); conditions: protein: recombinant; tags: N-terminal GST; dsDNA, one strand shown
Summary of the method: as §1

Sequence of ETV5 (P41161 whole entry): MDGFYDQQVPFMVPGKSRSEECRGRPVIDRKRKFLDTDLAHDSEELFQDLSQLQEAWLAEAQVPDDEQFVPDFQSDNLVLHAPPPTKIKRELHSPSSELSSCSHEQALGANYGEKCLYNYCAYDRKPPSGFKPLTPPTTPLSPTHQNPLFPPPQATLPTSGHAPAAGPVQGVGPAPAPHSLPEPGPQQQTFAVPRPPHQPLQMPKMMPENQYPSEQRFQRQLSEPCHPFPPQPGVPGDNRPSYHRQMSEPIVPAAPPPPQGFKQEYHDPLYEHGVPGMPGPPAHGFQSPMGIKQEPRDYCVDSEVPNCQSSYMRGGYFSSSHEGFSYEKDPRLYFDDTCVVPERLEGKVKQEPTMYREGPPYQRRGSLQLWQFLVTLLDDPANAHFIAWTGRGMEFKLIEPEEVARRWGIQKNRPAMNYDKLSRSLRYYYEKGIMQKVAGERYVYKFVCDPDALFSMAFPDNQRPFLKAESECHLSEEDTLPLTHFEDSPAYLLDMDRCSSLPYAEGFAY
Sequence of ETV6 (P41212 whole entry): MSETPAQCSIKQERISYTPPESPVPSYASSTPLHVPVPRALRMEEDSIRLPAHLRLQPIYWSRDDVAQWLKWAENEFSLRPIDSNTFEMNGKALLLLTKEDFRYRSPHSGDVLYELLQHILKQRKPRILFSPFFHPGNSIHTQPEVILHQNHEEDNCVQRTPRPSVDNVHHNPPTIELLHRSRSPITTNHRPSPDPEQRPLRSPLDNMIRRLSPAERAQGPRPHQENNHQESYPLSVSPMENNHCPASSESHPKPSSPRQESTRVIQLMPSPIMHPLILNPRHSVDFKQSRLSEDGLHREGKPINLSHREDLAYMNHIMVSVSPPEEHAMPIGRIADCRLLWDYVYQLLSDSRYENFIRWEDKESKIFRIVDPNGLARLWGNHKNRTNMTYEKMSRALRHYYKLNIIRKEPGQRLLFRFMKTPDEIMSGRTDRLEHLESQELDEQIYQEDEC
Sequence of ELF4 (Q99607 whole entry): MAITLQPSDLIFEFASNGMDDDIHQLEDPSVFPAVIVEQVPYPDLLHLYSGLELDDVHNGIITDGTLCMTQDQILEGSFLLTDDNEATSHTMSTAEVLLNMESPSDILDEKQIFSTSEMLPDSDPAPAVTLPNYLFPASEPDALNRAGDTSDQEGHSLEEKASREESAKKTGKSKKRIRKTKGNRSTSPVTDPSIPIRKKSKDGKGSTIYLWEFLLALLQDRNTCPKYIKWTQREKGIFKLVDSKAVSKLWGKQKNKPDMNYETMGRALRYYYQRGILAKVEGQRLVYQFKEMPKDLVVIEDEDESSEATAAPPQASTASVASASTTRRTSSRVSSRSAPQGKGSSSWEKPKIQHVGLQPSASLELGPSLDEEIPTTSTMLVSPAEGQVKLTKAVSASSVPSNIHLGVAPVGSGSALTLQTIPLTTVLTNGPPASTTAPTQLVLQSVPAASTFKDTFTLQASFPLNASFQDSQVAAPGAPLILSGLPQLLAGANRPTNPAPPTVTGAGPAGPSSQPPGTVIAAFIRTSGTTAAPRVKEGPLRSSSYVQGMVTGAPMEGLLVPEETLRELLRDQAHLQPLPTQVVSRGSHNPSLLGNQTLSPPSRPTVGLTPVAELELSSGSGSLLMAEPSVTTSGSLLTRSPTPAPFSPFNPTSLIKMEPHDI
Sequence of CRX (O43186 whole entry): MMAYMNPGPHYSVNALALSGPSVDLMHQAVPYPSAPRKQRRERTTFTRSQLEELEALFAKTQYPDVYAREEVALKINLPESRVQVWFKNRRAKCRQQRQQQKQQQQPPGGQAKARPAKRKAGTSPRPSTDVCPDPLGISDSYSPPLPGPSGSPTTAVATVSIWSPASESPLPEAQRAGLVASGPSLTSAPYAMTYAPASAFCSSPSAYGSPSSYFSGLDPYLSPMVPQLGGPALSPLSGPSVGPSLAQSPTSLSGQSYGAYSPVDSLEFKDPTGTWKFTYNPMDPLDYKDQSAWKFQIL
Sequence of ETV1 (P50549 whole entry): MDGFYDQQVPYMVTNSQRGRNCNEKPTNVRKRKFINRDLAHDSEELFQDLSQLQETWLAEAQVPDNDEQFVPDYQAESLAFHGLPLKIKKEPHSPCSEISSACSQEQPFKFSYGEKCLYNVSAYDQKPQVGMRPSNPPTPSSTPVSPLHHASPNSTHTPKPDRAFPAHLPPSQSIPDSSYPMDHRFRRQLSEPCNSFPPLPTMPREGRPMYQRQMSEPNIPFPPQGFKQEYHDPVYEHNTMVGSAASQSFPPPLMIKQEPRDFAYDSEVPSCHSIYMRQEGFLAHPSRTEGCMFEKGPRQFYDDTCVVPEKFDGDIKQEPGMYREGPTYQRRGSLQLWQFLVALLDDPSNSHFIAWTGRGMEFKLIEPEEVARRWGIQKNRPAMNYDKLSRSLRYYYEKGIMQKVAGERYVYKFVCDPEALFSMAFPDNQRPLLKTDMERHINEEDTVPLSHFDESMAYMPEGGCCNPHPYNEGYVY
Sequence of HSF1 (Q00613 whole entry): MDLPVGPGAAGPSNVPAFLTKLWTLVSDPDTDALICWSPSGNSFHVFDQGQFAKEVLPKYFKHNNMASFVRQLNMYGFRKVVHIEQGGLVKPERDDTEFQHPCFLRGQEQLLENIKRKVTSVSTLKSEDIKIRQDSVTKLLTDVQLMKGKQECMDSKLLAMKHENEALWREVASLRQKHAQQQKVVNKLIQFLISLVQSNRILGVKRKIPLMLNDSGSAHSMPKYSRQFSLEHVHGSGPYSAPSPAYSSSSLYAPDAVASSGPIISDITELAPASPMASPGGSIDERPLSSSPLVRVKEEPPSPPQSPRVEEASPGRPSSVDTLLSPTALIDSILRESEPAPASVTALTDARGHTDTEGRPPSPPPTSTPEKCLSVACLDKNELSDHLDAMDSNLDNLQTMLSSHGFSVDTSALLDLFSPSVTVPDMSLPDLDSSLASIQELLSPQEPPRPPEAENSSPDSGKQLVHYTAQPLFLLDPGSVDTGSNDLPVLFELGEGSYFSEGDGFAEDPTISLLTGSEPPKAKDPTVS

**Q.** Which binding signal (FEV) does the source give for TCTTGT here?
**A.** 1.52 fold enrichment (6-mer frequency, TF over GST control)

**Q.** What about the binding signal (ETV5) of the same sequence?
**A.** 1.49 fold enrichment (6-mer frequency, TF over GST control)

**Q.** And the binding signal (HSF1)?
**A.** 1.55 fold enrichment (6-mer frequency, TF over GST control)

**Q.** What about the binding signal (SPIC) of the same sequence?
**A.** 1.39 fold enrichment (6-mer frequency, TF over GST control)

**Q.** What about the binding signal (ELF4) of the same sequence?
**A.** 1.66 fold enrichment (6-mer frequency, TF over GST control)

**Q.** And the binding signal (ELK4)?
**A.** 1.49 fold enrichment (6-mer frequency, TF over GST control)

**Q.** And the binding signal (ETV2)?
**A.** 1.4 fold enrichment (6-mer frequency, TF over GST control)

**Q.** And the binding signal (ELF3)?
**A.** 1.55 fold enrichment (6-mer frequency, TF over GST control)

**Q.** What about the binding signal (CRX) of the same sequence?
**A.** 1.48 fold enrichment (6-mer frequency, TF over GST control)

**Q.** And the binding signal (ETV1)?
**A.** 1.57 fold enrichment (6-mer frequency, TF over GST control)

**Q.** What about the binding signal (ERF) of the same sequence?
**A.** 1.68 fold enrichment (6-mer frequency, TF over GST control)

**Q.** What about the binding signal (ETV3L) of the same sequence?
**A.** 1.61 fold enrichment (6-mer frequency, TF over GST control)

**Q.** What about the binding signal (ETS2) of the same sequence?
**A.** 1.47 fold enrichment (6-mer frequency, TF over GST control)

**Q.** What about the binding signal (SPDEF) of the same sequence?
**A.** 1.57 fold enrichment (6-mer frequency, TF over GST control)

**Q.** And the binding signal (ETV7)?
**A.** 1.57 fold enrichment (6-mer frequency, TF over GST control)

**Q.** And the binding signal (ELF5)?
**A.** 1.42 fold enrichment (6-mer frequency, TF over GST control)

**Q.** And the binding signal (ETV3)?
**A.** 1.5 fold enrichment (6-mer frequency, TF over GST control)

**Q.** What about the binding signal (ETV6) of the same sequence?
**A.** 1.48 fold enrichment (6-mer frequency, TF over GST control)
